We go through 8 compounds from PubChem BioAssay.

Where “and” joins values, the source holds several entries; their conditions need not be identical. Equal entries are not always repeated. Calls of active or inactive are those of the source. Unless noted, no rule for the calls is given here.

The nature of assay [1]: circadian clock period modulators, cell-based, LOPAC library, luminescence reporter (AID 2774).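 Also: values are relative to mean of DMSO wells on each plate.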 The note with it: circadian reporter cells, at 7 µM, actives lie on both sides.
Assay [2] has as its system Hepatitis C virus NS3 helicase. Briefly: HCV NS3 helicase inhibitors, primary screen, biochemical, fluorescence polarization, LOPAC1280 library (AID 687035; in the data active = inhibition above about 37%). The settings on record: Purified HCV NS3 helicase, Cy5-dT15 ssDNA binding fluorescence polarization; stronger effect = higher value; concentration not given here. (In general: Fluorescence polarisation rises when a labelled molecule tumbles more slowly, as on binding a larger partner.)

Assay [3] in a line: Cy5 fluorescence quenching or enhancement artefacts, artefact control for HCV NS3 helicase inhibitor project, biochemical, LOPAC1280 (AID 687037). The note with it: Cy5-DNA-NS3h complex fluorescence interference counterscreen. For orientation: The purpose of a counterscreen is to sort out artefacts and off-target activity.
Assay [4] concerns Aerobactin synthetase IucA (Klebsiella pneumoniae). Nature of the assay: IucA aerobactin synthetase inhibitors, biochemical, Tocris library, absorbance (AID 1345561).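 Also: 100% = enzyme without compound and 0% = no enzyme.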 The note with it: purified IucA enzyme assay, absorbance (OD) read-out; stronger effect = lower value;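 tested at 8 µM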.
A short description of assay [5]: sensitizers of A549 cells to miR-34 induction, primary screen, imaging, A549 dox-inducible miR-34, nuclei and caspase counts (AID 1347080;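 active = compounds whose cell count with miR-34 switched on is under 0.7 times the count with it off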). The settings on record: A549 miR-34 inducible, Hoechst nuclei count, 48 h.
A short description of assay [6]: inhibitors of Cryptococcus chitosan production, flow cytometry, Cibacron Brilliant Red staining (AID 1347148).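 Also: compound exposure lasted three days at 37 degrees C.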 The note with it: Cryptococcus neoformans chitosan, stronger effect = lower value; at 10 µM unless noted. Background: In flow cytometry, cells or beads pass a laser one at a time.
Assay [7] can be described thus: phospholipid biosynthesis inhibitors in animal cells, primary screen, cell-based, LOPAC library, screen 4 (AID 1347384). The settings on record: phospholipid biosynthesis inhibition screen, at 10 µM.
A short description of assay [8]: viability rescue of complex I mutant cybrids, primary screen, cell-based, galactose medium, ATP luminescence (AID 1645843;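 active = z-score of at least 1.8 in each of two replicates, scored against plate mean and spread of sample wells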;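 also: positive z means more ATP and so rescue of galactose-driven cybrid death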). The note with it: complex I mutant cybrid cells, 72 h, stronger effect = higher value.
A short description of assay [9]: hESC survival regulators, cell-based (AID 493140).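 Also: cells exposed to compounds for four days before counting.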 The settings on record: human embryonic stem cell survival screen; stronger effect = higher value.
A short description of assay [10]: survival rescue of mitochondrial mutant cells in low glucose, primary screen, MELAS cybrids, Rieske KO mouse fibroblasts, CellTiter-Glo (AID 1508586;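 active = mean z-score across replicates of 1.96 or higher in either the MELAS or the Rieske mutant cell line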;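 also: z relative to plate mean and SD of compound and empty wells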).
Setting [11] is: stronger effect = lower value, cell number ratio, induced over uninduced.
[12] abbreviates: measured here: relative caspase fold change +Dox/-Dox.
The mark [13] stands for this setting: measured here: total cells with miR-34 induction, stronger effect = lower value.
The mark [14] stands for this setting: measured here: total cells without miR-34 induction.

Take `COc1ccc(CCN(C)CCc2ccc(OC)c(OC)c2)cc1OC`: the period change in assay [1] was 0.045 h (inactive). In addition, the inhibition in assay [2] was -1% (inactive). In addition, in assay [3], the fluorescence ratio (interference) is 1 (inactive). Further, the remaining activity in [4] was 104% (inactive). For the same compound, the fold change in assay [5] (setting [11]) was 0.949 (inactive) and 0.925 (inactive) and 0.899 (inactive); in assay [5] (setting [12]) it was 1.08 and 1.5 and 0.778. Besides, the cell count was 8830 and 6070 and 8850 in [5] (setting [13]); 9310 and 6560 and 9840 in assay [5] (setting [14]). Besides, the fold fluorescence in assay [6] is 2.96 [at 139.1 µM] (inactive). Moreover, the result in assay [7] was inactive. For the same compound, the z-score in assay [8] is -0.285 (inactive) and -0.27 (inactive).

As for `CC(=O)NNC(=O)N1Cc2ccccc2Oc2ccc(Cl)cc21`, the period change in assay [1] was -0.025 h (inactive). Moreover, the inhibition in assay [2] is -1% (inactive). In addition, the fluorescence ratio (interference) in assay [3] is 1 (inactive). Moreover, the remaining activity in assay [4] is 100% (inactive). In addition, the fold change in [5] (setting [11]) was 0.965 (inactive) and 0.956 (inactive); in assay [5] (setting [12]) it was 0.954 and 0.9. Besides, the cell count was 10200 and 8650 in assay [5] (setting [13]); 10600 and 9060 in [5] (setting [14]). For the same compound, the call in assay [7] was inactive. Further, in assay [8], the z-score was 1.17 (inactive) and 0.635 (inactive).

For `Clc1cccc(Nc2nnc(-c3ccccc3)c3ccccc23)c1`, the remaining activity in assay [4] was 100% (inactive). Besides, the fold change in [5] (setting [11]) was 0.991 (inactive) and 0.925 (inactive); in [5] (setting [12]), 0.939 and 0.863. Moreover, the cell count in assay [5] (setting [13]) was 1790 and 6180; in [5] (setting [14]), 1810 and 6680. Also, in assay [6], the fold fluorescence is 8.57 [at 150.7 µM] (inactive). Further, the z-score in assay [8] is -1.22 (inactive).

Turning to `COc1ccc(Br)cc1S(=O)(=O)NC(=O)/C=C/c1ccccc1Cc1ccc2ccccc2c1`, in assay [4], the remaining activity is 102% (inactive). The fold change in assay [5] (setting [11]) is 1.05 (inactive) and 0.853 (inactive); in assay [5] (setting [12]) it was 1.89 and 2.15. Further, the cell count in [5] (setting [13]) was 9590 and 8680; in [5] (setting [14]), 9110 and 10200. Besides, in assay [7], the call was inactive. In assay [8], the z-score was 0.395 (inactive) and 0.085 (inactive).

In the case of `CCCCCCCC/C=C\CCCCCCCC(N)=O`, the survival in assay [9] is 102 (inactive). In [4], the remaining activity is 107% (inactive). Besides, the fold change was 0.955 (inactive) and 0.909 (inactive) and 1 (inactive) in assay [5] (setting [11]); 1.2 and 0.885 and 0.621 in assay [5] (setting [12]). Further, the cell count in assay [5] (setting [13]) is 5390 and 5900 and 8530; in assay [5] (setting [14]), 5650 and 6490 and 8490. The fold fluorescence in assay [6] is 4.91 (inactive). Further, the z-score in assay [8] was -0.84 (inactive).

For the compound `CCCCCCCC/C=C\CCCCCCCC(=O)NCCc1ccc(O)c(O)c1`, in [1], the period change was 0.16 h (inactive). For the same compound, the survival in [9] was 98 (inactive). Moreover, the inhibition in assay [2] is -3% (inactive). In assay [3], the fluorescence ratio (interference) was 1 (inactive). Further, the remaining activity in [4] is 113% (inactive). The fold change was 0.822 (inactive) and 1.01 (inactive) and 1 (inactive) in assay [5] (setting [11]); 1.55 and 1.58 and 0.782 in assay [5] (setting [12]). Also, the cell count in assay [5] (setting [13]) was 4510 and 5800 and 5520; in assay [5] (setting [14]) it was 5490 and 5740 and 5510. Further, the compound was classed as inactive in assay [7]. In addition, the z-score in assay [8] is -1.38 (inactive) and -0.82 (inactive).

Regarding `Cc1ccc(-c2nn(C(C)(C)C)c3ncnc(N)c23)cc1`, in [9], the survival is 82.2 (inactive). Moreover, the remaining activity in assay [4] was 109% (inactive). Moreover, the fold change in [5] (setting [11]) is 1.15 (inactive) and 0.969 (inactive) and 1.02 (inactive); in [5] (setting [12]) it was 0.8 and 0.845 and 0.764. Further, the cell count in [5] (setting [13]) was 850 and 2400 and 3230; in assay [5] (setting [14]), 738 and 2480 and 3170. Besides, the fold fluorescence in [6] was 12.9 [at 177.7 µM] (inactive). For the same compound, the z-score was 0.565 (inactive) in [10] (MELAS cybrid survival, CellTiter-Glo 48 h, stronger effect = higher value); -0.238 in assay [10] (Rieske KO mouse fibroblast survival, CellTiter-Glo 72 h); 0.19 (inactive) in assay [8].

For the compound `CC1CCN=C(N)S1` (centres undefined), the period change in assay [1] is -0.02 h (inactive). In addition, the inhibition in assay [2] was -2% (inactive). For the same compound, in [3], the fluorescence ratio (interference) was 1 (inactive). Further, the remaining activity in assay [4] is 103% (inactive). The fold change in assay [5] (setting [11]) was 1.02 (inactive) and 0.923 (inactive); in assay [5] (setting [12]), 1.68 and 0.753. The cell count in [5] (setting [13]) is 9440 and 8650; in assay [5] (setting [14]), 9270 and 9380. For the same compound, the outcome in assay [7] was inactive. Also, the z-score in assay [8] was 0.31 (inactive) and 1.27 (inactive).

The inhibition is the drop in the measured response relative to a control, in per cent. Broadly, the remaining activity is the signal under treatment as a percentage of the control signal.
